Compound activity as filed in PubChem BioAssay.
An excerpt weighted towards active compounds, which were near 1.8% of everything screened.
AI-2 QS modul: modulators of Vibrio harveyi AI-2 quorum sensing system | Vibrio harveyi JMH597 AI-2 luminescence/OD600 ratio, 9 h; active compounds read low; strain lacks LuxN and CqsS sensors; 0 = neutral-control median | activity change, % at 7.5 µM | hit rate 0.4% among 300,000 | AID 2094; in the data active = activity change below about -75%, passing the limit was not always enough;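 note: luminescence divided by OD600 gain over 9 h not by final OD600 alone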
SUMO Mot1 rescue: inhibitors of SUMOylation pathway: yeast Mot1-301 growth rescue | growth rescue, % at 18.8 µM | S. cerevisiae Mot1-301 growth rescue, ATP luminescence, 38.5C; percent above DMSO median, 100 means doubled | hit rate 1% among 320,000;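 active = every valid replicate shows activation above 250% relative to neutral control wells; inactive = the rest, any valid replicate at or below 250%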;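 note: OY570 slx delta 5 strain wells were the positive control but not used for scaling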
ARNT-TACC3 inh: disruptors of human ARNT/TACC3 interaction; AlphaScreen His-ARNT PAS-B/GST-TACC3 binding, luminescence; TACC3 fragment carries E629A point mutation; Q9Y6A5; hit rate 0.66% among 390,000; inhibition, % at 9.99 µM;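 active = mean inhibition of replicates at least 50% and at least half of replicates each reaching 50%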;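 note: 0% = complete ARNT plus TACC3 wells and 100% = ARNT alone without TACC3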
aDG glyco up: alpha-DG glycosylation activation. Pro5-aDG cells, alpha-DG glycosylation AlphaScreen (IIH6); 0% Pro5, 100% B10-LARGE cell signal. activation, % at 10 µM. hit rate 0.22% among 360,000;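 active = activation of at least 8% versus controls, or a plate z-score of at least 8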;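 note: Pro5 are CHO cells carrying HIG-tagged alpha-DG that lacks glycosylation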
Bfl-1 A1 inh: inhibitors of the anti-apoptotic protein A1, read as caspase activation; hit rate 0.066% among 330,000; MEF A1-2A-BIM cells, Caspase-Glo 3/7 luminescence, 3 h; percent of clofoctol response, vehicle zero; AID 2462; caspase activation, % (concentration not given with the values);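 active = over half of replicate activation scores above 10%, or exactly half above 10 with the replicate mean above 10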
ARNT Alpha ctr-1: interferes with AlphaScreen signal, flagging false ARNT-TACC3 hits; AC50, µM (series often up to 68 µM), without a hit: top-dose activity change, negative = signal decrease; hit rate 50% among 1,200; AID 651705; His-ARNT PASB-GST AlphaScreen artifact counter-screen, luminescence; shares compounds with ARNT-TACC3 inh;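 active = every separate test run was called active for a drop in luminescence, with AC50 within twice the top valid dose, actives reach about 71 µM in these data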
ARNT Alpha ctr-2: produces AlphaScreen artifacts in ARNT-TACC3 counter-screen; shares compounds with ARNT-TACC3 inh; Dual-tagged His-ARNT PASB-GST AlphaScreen artifact counter-screen; AC50, µM; hit rate 70% among 45;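 active = luminescence drop, with half-maximal potency fitted within twice the sample's top valid dose, cut at about 70 µM in these data; inactive = the rest, including signal moving the wrong way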
Active calls of the source: *; . = no result given; + = active, no number; ! = repeats disagree; [ ] = another dose, or the depositor's remark.

SMILES | AI-2 QS modul | SUMO Mot1 rescue | ARNT-TACC3 inh | aDG glyco up | Bfl-1 A1 inh | ARNT Alpha ctr-1 | others
CC(=O)OCC1OC(n2cc(F)c(=O)[nH]c2=O)C(OC(C)=O)C1OC(C)=O (stereo not given) | 18.0 | 7.4 | 1.0 | 0.0 | 0.1 | .
O=C(c1ccc(N2CCCS2(=O)=O)cc1)N1CCN(c2ccc(F)cc2)CC1 | 27.1 | -4.8 | -1.4 | -0.1 | -0.4 | .
N#CC1=C(N)Oc2n[nH]c(-c3ccccn3)c2C1c1c(F)cccc1Cl (stereo not given) | 1.5 | 47.9 | 55.4* | -0.1 | 0.0 | -8.1%
COc1ccccc1NC(=O)CSc1ccc(-c2ccccn2)nn1 | 9.6 | 18.7 | 55.0* | 0.3 | 2.3 | 14.2µM*
COc1ccc(/C=N/NC(=O)c2cccc([N+](=O)[O-])c2)cc1O | 34.8 | -11.0 | -11.1 | -0.4 | -2.5 | .
C/C=C/c1ccc([C@H]2[C@@H](CO)N[C@@H]2CNC(=O)c2ccccc2F)cc1 | . | . | -1.7 | . | . | .
COc1ccc(/C=C(\NC(=O)c2ccco2)C(=O)NC(Cc2ccccc2)C(=O)O)cc1 (stereo not given) | 25.6 | -25.9 | 4.9 | 0.0 | -0.2 | .
O=C(c1cc(-c2ccccc2)on1)N1CCc2cccnc21 | . | . | . | . | . | -7.9%[38 µM]
O=C(N/N=C/c1c(O)ccc2ccccc12)c1ccc(CO)nc1 | -34.6 | -26.5 | 58.7* | 0.3 | 0.1 | 67.3µM*
CC1CCN(S(=O)(=O)c2ccc(C(=O)Nc3nnc(C4CC4)o3)cc2)CC1 | 26.0 | -28.5 | 42.7 | 0.1 | -0.1 | . | ARNT Alpha ctr-2=>136
CSCCC(=O)Nc1nc(-c2ccccn2)cs1 | . | . | 57.8* | 1.0 | . | 71.4µM*
CCOc1ccc(Nc2cc3n(c(=O)n2)CCc2cc(OC)c(OC)cc2-3)cc1 | 6.6 | 2.7 | 43.2* | 0.1 | -0.6 | -15.9%
Cc1ccccc1-c1nc(-c2ccccn2)no1 | 9.9 | -39.7 | 12.6 | 0.1 | -0.5 | .
CCOc1ccc(C(c2c(C)[nH][nH]c2=O)c2c(C)[nH][nH]c2=O)cc1OC | 20.2 | 0.3 | 6.1 | 0.6 | -0.1 | .
C=CC[C@H](CC(=O)OC(C)(C)C)C(=O)OC[C@@H]1CCCN1C(=O)[C@@H](CC=C)CC(=O)NCCO | . | 5.9 | -4.2 | -0.1 | -1.6 | .
CCN(CC)CCNC1=NCCn2c1cc1cc(OC)ccc12 | 26.5 | 184.5 | 6.0 | 1.8 | 0.3 | .
CCCNC(=O)N1C[C@H]2[C@@H](c3ccccc31)[C@H](CO)N2Cc1cccc(OC)c1 | . | . | 0.6 | . | . | .
Cc1cccc(NC(=O)CSc2ccc(-c3ccccn3)nn2)c1C | 13.4 | -11.1 | 54.9* | 0.1 | 0.6 | 30.4µM* | ARNT Alpha ctr-2=22.8*
CCCN[C@@H]1C(=O)N2C(C(=O)OCCC)=C(C)CS[C@H]12 | 6.5 | 21.7 | -0.8 | -0.2 | 2.5 | .
CC1CC(C)CN(S(=O)(=O)c2ccc(C(=O)Nc3nnc(C4=COCCO4)o3)cc2)C1 (stereo not given) | . | . | . | . | . | . | ARNT Alpha ctr-2=>136
c1ccc(-c2nnc(-c3ccccn3)nc2Nc2cnc3ccccc3n2)cc1 | . | . | . | . | . | 0.762µM*
CCC(=O)Oc1ccc(C(=O)Nc2ccccc2C(=O)NCC(C)C)cc1 | 9.2 | -16.7 | -9.3 | -0.1 | -0.2 | .
CCOC(=O)c1cnc(-n2nc(C)cc2C)nc1Oc1ccccc1F | 25.0 | -5.7 | . | 0.1 | 0.9 | .
CC1CC(=O)Nc2ccccc2N1C(=O)Nc1ccccc1 (stereo not given) | 30.2 | 2.1 | -6.1 | 0.0 | 0.9 | .
O=C(NCCCCO)c1cc(-c2ccccc2)on1 | . | . | . | . | . | -4.7%[38 µM]
SMILES | AI-2 QS modul | SUMO Mot1 rescue | ARNT-TACC3 inh | aDG glyco up | Bfl-1 A1 inh | ARNT Alpha ctr-1 | others
CCOc1ccccc1CN1CCN(CC2CC2)CC1CCO (stereo not given) | 5.3 | -5.0 | 15.4 | -0.1 | 1.3 | .
O=C(CN1C(=O)CCC1=O)Nc1nc(-c2ccccn2)cs1 | -18.6 | 108.5 | 59.2* | 2.4 | 0.3 | 34.5µM*
CNc1oc(-c2cccs2)nc1C#N | 10.6 | 624.9 | . | 0.4 | 0.3 | .
c1ccc(-c2nc3ccccc3[nH]2)nc1 | 36.5 | 27.0 | 58.8* | 0.2 | -7.2 | -16.3%
COc1cc2oc(=O)cc(C)c2c(OC)c1OC | 35.3 | 185.4 | . | -0.2 | 0.5 | .
Oc1ccccc1CN(Cc1ccco1)CC(O)COCc1ccc(Cl)cc1 (stereo not given) | -7.8 | -11.7 | 0.8 | 0.2 | 0.6 | .
O=C1C2CCCCN2C(=O)N1CCCCN1CCN(c2cccc(Br)c2)CC1 (stereo not given) | 23.3 | 73.2 | + | 0.2 | 0.5 | -13.1%
c1ccc(-c2csc(Nc3nc(-c4ccccn4)nnc3-c3ccccc3)n2)cc1 | . | . | . | . | . | 2.17µM*
CC1CCCN(S(=O)(=O)c2ccc(C(=O)Nc3nnc(C4=COCCO4)o3)cc2)C1 (stereo not given) | 5.6 | -13.5 | 40.5 | 0.1 | -0.1 | .
Cc1cccc(C)c1OCC(=O)Nc1cccc(-c2nnc(-c3ccccc3)o2)c1 | 12.3 | -6.0 | -17.7 | -0.2 | 0.4 | .
NC(=O)c1[nH]cnc1N | 27.8 | 11.1 | 69.4*! | -0.1 | -0.1 | -7.1%
O=C(NCc1ccccc1)c1cc(-c2ccccc2)on1 | . | . | . | . | . | -2.4%[38 µM]
Cc1cccc(Nc2ccccc2C(=O)OCC(=O)N2CCOCC2)c1C | 29.9 | 34.4 | -4.5 | 0.1 | 0.0 | .
C[C@@H]1CN([C@@H](C)CO)C(=O)c2cccc(NC(=O)c3cnccn3)c2O[C@@H]1CN(C)Cc1ccc(-c2ccccc2)cc1 | . | . | 19.6 | . | . | .
CCN1CCN(c2ccc(NC(=O)c3cccc(S(=O)(=O)N4CCCC4)c3)cc2)CC1 | . | 14.1 | 56.2* | 0.0 | -0.2 | -4.1%
CO[C@H]1CN(C)C(=O)c2cc(NS(=O)(=O)CC(F)(F)F)ccc2OC[C@H](C)N(Cc2cccnc2)C[C@@H]1C | . | . | + | . | . | -4.9%[42 µM]
O=CN1CCN(C(=S)Nc2ccc(OC(F)F)cc2)CC1 | 5.1 | -2.5 | . | 0.0 | 0.3 | .
OC(COc1ccc2ccccc2c1Cl)CN1CCOCC1 (stereo not given) | . | 0.8 | -2.5 | 0.1 | 0.5 | .
O=C(NCCCn1ccnc1)C(=O)NCC(c1ccco1)N1CCN(c2ccccc2)CC1 (stereo not given) | -0.4 | 10.1 | 44.7* | 0.0 | -1.1 | -13.2%
Cc1ccc2nc(-c3ccccn3)[nH]c2c1 | 7.5 | -7.7 | 38.8* | -0.1 | -12.8 | -15.3%
CN(C)CCCNc1cc(O)c2ncccc2c1 | . | -3.8 | 64.1* | 0.5 | 0.4 | 6.17µM*
OC[C@@H]1[C@H](c2ccc(-c3ccc(F)cc3)cc2)[C@@H]2CN(Cc3ccccn3)CCCCN12 | . | . | 21.0 | . | . | .
